Tested on: Vero E6 infected with SARS-CoV-2
Test: inhibition of SARS-CoV-2 cytopathic effect; higher = more antiviral protection, active = above 15
Conditions: 48 h

Measured: inhibition of SARS-CoV-2 cytopathic effect

O=c1ccn([C@@H]2O[C@H](COP(=O)(O)OP(=O)(O)OP(=O)(O)O)[C@@H](O)[C@H]2O)c(=O)[nH]1
inactive: 1 nM -0.655% | 8.33 nM 1.84% | 100 nM 3.83% | 833.33 nM 2.04% | 10000 nM -0.735%

CSc1nc(NC2CCCC2)c([N+](=O)[O-])c(NC2CCCC2)n1
inactive: 1 nM -0.65% | 8.33 nM -0.38% | 100 nM 1.31% | 833.33 nM -0.4% | 10000 nM -0.11%

O=C(Nc1ccc(CN2CCOCC2)cc1)c1ccc(-c2cccc(Cl)c2)o1
inactive: 1 nM 0.42% | 8.33 nM -1.17% | 100 nM 0.17% | 833.33 nM 0.72% | 10000 nM -0.79%

COc1cc(/C=C2\CCC/C(=C\c3ccc(O)c(OC)c3)C2=O)ccc1O [cyclovalone]
inactive: 1 nM -0.89% | 8.33 nM 0.77% | 100 nM 2.28% | 833.33 nM 6.64%
active: 10000 nM 29.5%

C[N+](C)(C)CC#CCN1CCCC1=O [oxotremorine-M]
inactive: 1 nM -3.6% | 8.33 nM -0.15% | 100 nM 2.23% | 833.33 nM -2.21% | 10000 nM 0.38%

NC1CCN(c2c(F)cc3c(=O)c(C(=O)O)cn(C4CC4)c3c2Cl)C1 (stereo not given) [clinafloxacin]
inactive: 1 nM 2.47% | 8.33 nM 0.61% | 100 nM -1% | 833.33 nM -0.8% | 10000 nM 0.5%

CSCC1CN(/N=C/c2ccc([N+](=O)[O-])o2)C(=O)O1 (stereo not given) [inimur]
inactive: 1 nM -1.14% | 8.33 nM -0.35% | 100 nM 2.9% | 833.33 nM 1.93% | 10000 nM 0.52%

— the supplement of paper PMC13380429
